PubChem BioAssay AID1851 (National Center for Advancing Translational Sciences (NCATS), 2009)
The whole screen tested about 16,000 compounds, of which about 5,700 (36%) were called active. Roughly 24% stayed inconclusive and do not appear here. Calls follow the shape of the dose curve; as a rule, active = well fitted curve in the direction sought with a large enough effect; inconclusive = small, poorly fitted or top-dose-only effect, or effect the other way; inactive = no such curve, though single readings can be large or run the other way. The list shows a part of the results.

Molecular target: Cytochrome P450 1A2 (Homo sapiens) (UniProt P05177)
Sequence (P05177 whole entry, looked up): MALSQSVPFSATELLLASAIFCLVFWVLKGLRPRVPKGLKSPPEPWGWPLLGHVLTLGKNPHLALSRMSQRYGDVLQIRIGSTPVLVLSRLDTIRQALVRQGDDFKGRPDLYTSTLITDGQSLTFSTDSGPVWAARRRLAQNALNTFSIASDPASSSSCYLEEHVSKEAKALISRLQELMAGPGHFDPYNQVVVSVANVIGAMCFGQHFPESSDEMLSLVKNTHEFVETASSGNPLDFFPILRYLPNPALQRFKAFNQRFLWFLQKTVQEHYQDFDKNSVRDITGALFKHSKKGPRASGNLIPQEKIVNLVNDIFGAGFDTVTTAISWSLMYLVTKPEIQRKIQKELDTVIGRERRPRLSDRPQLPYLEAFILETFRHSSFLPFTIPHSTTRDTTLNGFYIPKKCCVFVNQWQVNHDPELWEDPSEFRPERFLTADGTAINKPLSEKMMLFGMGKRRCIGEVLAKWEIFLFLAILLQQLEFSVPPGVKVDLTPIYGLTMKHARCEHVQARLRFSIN
Test: Cytochrome panel assay with activity outcomes
Settings: recombinant CYP, pro-luciferin dealkylation, luminescence, p450-cyp1a2; series mostly up to 57.1 µM; activity, negative = inhibition: at the top concentration
% is scaled to controls: 0 for no effect and ±100 for the full control effect.

activity, negative = inhibition, inactive:
CCCCC1CC(/C(C)=N/NC(N)=O)OC1=O (centres undefined) -23%, O=C(c1ccco1)N1CCN(C(=O)C2(S(=O)(=O)c3ccc(Cl)cc3)CC2)CC1 -22%, Cc1ccc(-n2c(C)cc(C(=O)CSc3n[nH]c(N)n3)c2C)cc1 -12.6%, COc1ccc(/C=C(/C#N)C(=O)NC2CCCCC2)cc1Br -9.87%, O=C(O)c1cccc2cccc(-c3cccc4cccc(C(=O)O)c34)c12 -12.3% [at 2.29 µM], Cc1cc(C)nc(NS(=O)(=O)c2ccc(N)cc2)n1 -4.94% [at 25.6 µM], COCCNC(=O)CCn1nc(-c2ccc(Cl)cc2)ccc1=O -23.7%, C#CCCCO/N=C1/C[C@@H](O)[C@@H](O)[C@@H]2[C@H]3C(=O)N(c4ccc(F)cc4F)C(=O)[C@@H]3CC[C@H]12 -9.85% [at 11.4 µM], COc1ccc(CCC(C)NC2C3CC4CC(C3)CC2C4)cc1 (centres undefined) -18.9%, COCC(=O)N1CCC2(CCCN(C(=O)Nc3cccc(F)c3)C2)CC1 -18%, COc1ccc(OC)c2[nH]c(=O)c(CCNC(=O)c3ccc(S(=O)(=O)N(C)C)cc3)cc12 -13.1%, COc1ccc(NC(=O)N2CC3(CCN(S(C)(=O)=O)CC3)C2)cc1 -4.57%, CN(CC(=O)N1CCN(c2ccccc2)CC1)S(=O)(=O)c1cnc[nH]1 -17.9%, O=S(=O)(NC1CCN(Cc2ccccc2)CC1)c1cccc2cccnc12 -20.6%, CCNc1ncc2nc(-c3ccc(OC)cc3)c(=O)n(-c3ccc(OC)cc3)c2n1 -17.8%, CCN(CC)CCCN(Cc1cc2ccc(C)c(C)c2[nH]c1=O)C(=O)NC1CCCCC1 -13.6%, Cn1c(=O)c2cc(S(=O)(=O)NCCC(=O)Nc3ccc(Cl)cc3)ccc2n(C)c1=O -4.77%, CC(=O)N1CCN(S(=O)(=O)c2ccccc2)C1c1ccccc1 (centres undefined) 5.89%, CCOC(=O)c1nn(-c2ccccc2)c(-c2ccccc2)c1C(=O)c1ccccc1 -14.5%, CCC[C@@H]1O[C@@H]2C[C@@H]3[C@H]4CCC5=CC(=O)C=C[C@@]5(C)[C@H]4[C@H](O)C[C@@]3(C)[C@@]2(C(=O)CO)O1 -1.55% [at 25.6 µM], CC(C)C12CC[C@@]3(CC[C@H]4[C@@](C)(CCC[C@]4(C)C(=O)O)[C@@H]3C1)[C@@H](CN)C2 -4.02% [at 11.4 µM], COc1ccc(C(=O)N2CCC3(CCCN(Cc4cc(C(F)(F)F)cc(C(F)(F)F)c4)C3)CC2)cc1 11.6%, C[C@H](O/N=C1/[C@H]2O[C@@H]2[C@@H](O)[C@H]2[C@H]1CCn1c(=O)n(-c3ccccc3)c(=O)n12)c1cn([C@H]2COC[C@H]2O)nn1 4.91% [at 11.4 µM], Cc1ccc(-n2c3c(c(=O)[nH]c2=O)C(C(F)(F)F)(C(F)(F)F)NC(=O)N3)cc1 1.93%, COc1ccc(CNCCc2ccccc2)cc1OCC(N)=O -6.42%, CN(C(=O)COc1cccc(Br)c1)C1CCS(=O)(=O)C1 (centres undefined) -26.4%, Cc1ccc(C(=O)COC(=O)c2ccccc2N2C(=O)C3C4CCC(C4)C3C2=O)cc1C (centres undefined) -26.5%, O=C(Nc1cccc(F)c1)N1CCC2(CC1)CCN(C(=O)c1csnn1)CC2 -6.38%

AC50, inactive:
CC(C)CN1CCCC2(CCN(C(=O)c3csnn3)CC2)C1

AC50, active:
Fc1ccc(CSc2nnc(-c3cc4c(s3)-c3ccccc3CC4)o2)cc1 2.24 µM, COCCNc1ccnc(-c2ccccc2CN(C)C)n1 5.01 µM, O=C1/C(=C\c2ccc(Br)o2)SC(=Nc2ccccc2)N1c1ccccc1 0.126 µM, COc1ccc2[nH]cc(CCNc3ncncc3-c3ccc(N(C)C)cc3)c2c1 0.251 µM, O=C(Nc1nccs1)c1sc2cc(Cl)ccc2c1Cl 0.112 µM, COc1ccccc1-c1nccc(NCc2ccccc2)n1 2.51 µM, Brc1ccc(-c2nnc(-c3ccccc3)c(N3CCSCC3)n2)cc1 1.26 µM, Cc1nc2cnc(N3CCOCC3)nc2n(CCC#N)c1=O 12.6 µM, COc1cc(/C=C(\C#N)C(=O)c2ccc(O)c(O)c2)cc(I)c1O 15.8 µM, O=c1c(-c2ccccc2)nc2cncnc2n1Cc1ccccc1Cl 2 µM, Cc1nn(-c2ccccc2)c(C)c1/C=N/NC(=O)c1cc(-c2ccc(Cl)s2)[nH]n1 14.1 µM, CCOc1ccc(Cl)cc1CNCCNCC(C)O (centres undefined) 12.6 µM, CN(C)Cc1ccccc1-c1ccc2ncnc(N(C)Cc3ccco3)c2c1 2 µM, COC(=O)c1c(C)[nH]c(O)c1C=Nc1ccc(C(C)C)cc1 5.62 µM, C/C(CC(=O)NCCCN1CCOCC1)=N\NC(=O)COc1ccc(Cl)cc1 2.51 µM, COc1ccc(C(C)(C)C)cc1NC(=O)c1cncc(Br)c1 1 µM, COC(=O)/C=C/CSC1=N/C(=C/c2ccc(-n3cncn3)cc2)C(=O)N1 1 µM, COc1cc(NC(=S)Nc2ccc(S(=O)(=O)N3CCOCC3)cc2)cc(OC)c1OC 2.51 µM, O=C(c1ccncc1)N1CCC2(CCCN(Cc3ccncc3)C2)CC1 6.31 µM, O=c1c(-c2cccs2)nc2cnc(N3CCOCC3)nc2n1-c1ccccc1 5.01 µM, c1ccc(-c2c3ccccc3nc3[nH]c4ccccc4c23)cc1 0.501 µM, Cc1ccccc1C(=O)N/N=C/c1ccncc1 12.6 µM, COc1cccc(C(=O)n2c(SC)nc3cc4c(cc32)OCCO4)c1 5.01 µM, COC(=O)COc1cccc(NC(=O)c2ccc(C)cc2)c1 7.94 µM, CC1CCN(C(=O)Nc2ccc3nsnc3c2)CC1 11.2 µM, O=C(/C=C/c1cccc(Cl)c1)Nc1ccncc1 2 µM, CC(=O)C1=C(NC(=O)c2ccc(F)cc2)CC2C1C2(C)C (centres undefined) 0.2 µM, CN(C(=O)c1cnc(N2CCN(c3ncccn3)CC2)c2ccccc12)c1ccc(Cl)cc1 15.8 µM, Cc1noc(C)c1-c1nc(NCCN2CCOCC2)c2ccccc2n1 2.51 µM, O=C(CN1CCc2ccccc21)NC(=O)NCc1ccco1 6.31 µM
